# Data reported in PubChem BioAssay (EPA / NIEHS).
# Inconclusive results are not listed. The source made the active and inactive calls. The calls were made as follows, unless noted: active = hit-call score of the fitted dose curve at least 0.9, where 1 is the maximum; inconclusive = response in the unintended direction; inactive = score below 0.9.
# Key:
# [1] = biological target: Agonist Androgen Response Element (ARE), AR (gene 367) (UniProt P10275); assay: OT_AR_ARELUC_AG_1440: Odyssey Thera (OT) 24-hour CHO-K1 Luciferase Assay for Agonist Androgen Response Element (ARE) (AID 2283379)
# Sequence of Agonist Androgen Response Element (ARE), AR (gene 367) (P10275 whole entry, looked up): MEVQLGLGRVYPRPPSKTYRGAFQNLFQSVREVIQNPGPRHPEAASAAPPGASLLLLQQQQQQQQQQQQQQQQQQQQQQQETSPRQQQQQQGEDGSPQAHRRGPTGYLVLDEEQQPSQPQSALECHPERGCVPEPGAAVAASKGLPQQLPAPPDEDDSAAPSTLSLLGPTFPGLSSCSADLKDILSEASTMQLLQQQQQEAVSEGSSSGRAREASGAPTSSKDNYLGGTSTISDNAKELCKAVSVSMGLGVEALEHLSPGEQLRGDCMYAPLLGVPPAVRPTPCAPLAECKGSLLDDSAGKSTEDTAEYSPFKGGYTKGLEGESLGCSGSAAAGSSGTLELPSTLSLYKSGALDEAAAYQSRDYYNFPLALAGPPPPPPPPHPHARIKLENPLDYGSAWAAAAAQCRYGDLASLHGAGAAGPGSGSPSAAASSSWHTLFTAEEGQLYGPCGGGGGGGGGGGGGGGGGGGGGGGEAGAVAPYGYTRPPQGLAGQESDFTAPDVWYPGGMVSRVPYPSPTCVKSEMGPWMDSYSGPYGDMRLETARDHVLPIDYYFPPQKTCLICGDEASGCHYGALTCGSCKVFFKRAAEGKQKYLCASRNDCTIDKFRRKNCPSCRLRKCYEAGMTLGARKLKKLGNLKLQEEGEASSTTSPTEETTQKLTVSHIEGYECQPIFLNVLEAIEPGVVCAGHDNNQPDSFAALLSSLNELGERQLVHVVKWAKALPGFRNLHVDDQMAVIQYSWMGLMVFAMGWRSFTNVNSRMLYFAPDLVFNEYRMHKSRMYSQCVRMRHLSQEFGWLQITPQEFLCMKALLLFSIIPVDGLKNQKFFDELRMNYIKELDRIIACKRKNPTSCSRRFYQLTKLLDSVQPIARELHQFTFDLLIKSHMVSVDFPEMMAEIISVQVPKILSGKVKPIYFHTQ
# Procedure, shortened: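 Seed CHO-K1 cells; dose compounds for 24 h; add D-luciferin plus ATP in PBS; read luminescence. Signal increase relative to vehicle defines agonist activity, with at least 3 replicate wells per sample.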
# [2] = biological target: Estrogen receptor (Homo sapiens) (UniProt P03372); assay: OT_ERa_GFPERaERE_0120: Odyssey Thera (OT) 2-hour HeLa Transcription Induction Assay for Estrogen Receptor (AID 2283382)
# Sequence of Estrogen receptor (Homo sapiens) (P03372 whole entry, looked up): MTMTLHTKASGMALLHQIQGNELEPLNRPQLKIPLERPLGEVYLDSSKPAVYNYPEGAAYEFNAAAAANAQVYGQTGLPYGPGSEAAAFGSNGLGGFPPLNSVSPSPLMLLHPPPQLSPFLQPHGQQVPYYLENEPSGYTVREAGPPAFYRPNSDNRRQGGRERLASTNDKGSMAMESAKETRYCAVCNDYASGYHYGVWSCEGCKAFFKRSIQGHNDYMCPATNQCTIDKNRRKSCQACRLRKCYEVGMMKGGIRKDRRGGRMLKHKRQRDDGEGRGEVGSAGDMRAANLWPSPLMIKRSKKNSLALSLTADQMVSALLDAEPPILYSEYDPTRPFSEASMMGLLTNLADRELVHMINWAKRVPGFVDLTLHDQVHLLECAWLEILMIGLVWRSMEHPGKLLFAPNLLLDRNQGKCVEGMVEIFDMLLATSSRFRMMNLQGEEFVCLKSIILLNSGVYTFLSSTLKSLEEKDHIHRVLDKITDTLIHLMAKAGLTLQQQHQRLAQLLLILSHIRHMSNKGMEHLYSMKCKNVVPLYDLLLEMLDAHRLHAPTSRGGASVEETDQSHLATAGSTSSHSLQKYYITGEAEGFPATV
# Procedure, shortened: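 HeLa, 384-well, 2 h chemical exposure; GFP reporter induction (ERE), fluorescence microscopy; high content image analysis; positive fitting direction vs DMSO.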
# [3] = biological target: Retinoic acid receptor RXR-alpha (Homo sapiens) (UniProt P19793); assay: OT_NURR1_NURR1RXRa_0480: Odyssey Thera (OT) 8-hour HEK293T Protein Complementation Assay for Nurr1/retinoid X receptor (RXR) (AID 2283385)
# Sequence of Retinoic acid receptor RXR-alpha (Homo sapiens) (P19793 whole entry, looked up, the tested form may be a part): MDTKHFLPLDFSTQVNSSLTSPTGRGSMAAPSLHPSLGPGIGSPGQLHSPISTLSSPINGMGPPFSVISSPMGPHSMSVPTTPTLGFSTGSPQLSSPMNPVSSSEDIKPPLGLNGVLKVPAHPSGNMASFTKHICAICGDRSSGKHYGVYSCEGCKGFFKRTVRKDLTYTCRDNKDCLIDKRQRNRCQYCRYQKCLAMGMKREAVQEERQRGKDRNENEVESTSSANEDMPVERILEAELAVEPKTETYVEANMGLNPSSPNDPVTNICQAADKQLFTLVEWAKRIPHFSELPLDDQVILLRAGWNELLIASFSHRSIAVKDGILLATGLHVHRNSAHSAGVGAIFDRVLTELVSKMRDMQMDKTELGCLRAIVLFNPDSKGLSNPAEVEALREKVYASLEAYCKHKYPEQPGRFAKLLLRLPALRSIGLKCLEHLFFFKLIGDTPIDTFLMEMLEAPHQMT
# Procedure, shortened: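 8 h compound exposure, HEK293T; Nurr1/RXRα fragment complementation; fluorescence intensity; positive fitting direction vs DMSO baseline.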
# [4] = biological target: Peroxisome proliferator-activated receptor gamma (Homo sapiens) (UniProt P37231); assay: OT_PPARg_PPARgSRC1_0480: Odyssey Thera (OT) 8-hour Protein-Complementation Assay for Peroxisome Proliferator-activated Receptor Gamma / SRC-1 Co-activator (AID 2283387);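 also: nuclear to cytoplasmic split Venus YFP fluorescence ratio reporting PPARg SRC-1 interaction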
# Sequence of Peroxisome proliferator-activated receptor gamma (Homo sapiens) (P37231 whole entry, looked up, the tested form may be a part): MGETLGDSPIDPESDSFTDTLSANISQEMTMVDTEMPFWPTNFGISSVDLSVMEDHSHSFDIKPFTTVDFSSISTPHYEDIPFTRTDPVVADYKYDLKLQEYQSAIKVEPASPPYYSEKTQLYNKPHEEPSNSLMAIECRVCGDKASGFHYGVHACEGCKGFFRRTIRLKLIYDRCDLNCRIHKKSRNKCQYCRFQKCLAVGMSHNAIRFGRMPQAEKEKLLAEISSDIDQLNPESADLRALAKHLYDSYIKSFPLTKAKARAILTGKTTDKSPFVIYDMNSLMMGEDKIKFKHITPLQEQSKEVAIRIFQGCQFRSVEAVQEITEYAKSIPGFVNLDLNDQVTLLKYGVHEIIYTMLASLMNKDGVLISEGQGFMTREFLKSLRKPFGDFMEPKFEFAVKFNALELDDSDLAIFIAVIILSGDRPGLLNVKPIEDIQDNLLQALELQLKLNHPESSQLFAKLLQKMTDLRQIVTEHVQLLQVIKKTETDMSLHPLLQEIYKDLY
# Procedure, shortened: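 Protein-fragment complementation in HEK293T: Venus YFP halves (residues 1-158, 159-239, mutated to IFP1/IFP2) fused to PPARg/SRC-1. 8 h exposure; N/C ratio at 488 nm; DMSO negative control.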
# [5] = biological target: Peroxisome proliferator-activated receptor gamma (Homo sapiens) (UniProt P37231); assay: OT_PPARg_PPARgSRC1_1440: Odyssey Thera (OT) 24-hour Protein-Complementation Assay for Peroxisome Proliferator-activated Receptor Gamma/ SRC-1 Co-activator (AID 2283388);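 also: nuclear to cytoplasmic ratio of reconstituted Venus YFP fluorescence in fixed imaged cells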
# Procedure, shortened: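 Protein-fragment complementation between PPARg and coactivator SRC-1 was measured by fluorescence imaging in transiently transfected HEK293T cells after 24 h treatment. Signal was quantified as N/C ratio in the 488 nm channel, with DMSO as negative control.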
# [6] = CEETOX_H295R_11DCORT: CeeTox H295R High-throughput Steroidogenesis Assay for 11-Deoxycortisol (11DCORT) (AID 2283432; active = hit-call score of the fitted dose curve at least 0.9, where 1 is the maximum; inactive = score below 0.9); conditions: actives raise or lower the signal
# Procedure, shortened: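 Adrenal carcinoma line H295R, run per OECD 456 with minor changes, was forskolin-stimulated (10 uM, 48 h) before a 48 h chemical exposure at 0.1% DMSO. Secreted 11-deoxycortisol was quantified by HPLC-MS/MS.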
# [7] = CEETOX_H295R_OHPREG: CeeTox H295R High-throughput Steroidogenesis Assay for OH-Pregnenolone (OHPREG) (AID 2283434; active = hit-call score of the fitted dose curve at least 0.9, where 1 is the maximum; inactive = score below 0.9); conditions: actives raise or lower the signal
# Procedure, shortened: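 Human adrenal H295R cells were prestimulated 48 h with 10 uM forskolin, then exposed 48 h to chemical in 0.1% DMSO. Medium 17alpha-hydroxypregnenolone was quantified by HPLC-MS/MS after MTBE extraction; bidirectional fitting versus DMSO baseline.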
# [8] = CEETOX_H295R_ANDR: CeeTox H295R High-throughput Steroidogenesis Assay for Androstenedione (ANDR) (AID 2283436; active = hit-call score of the fitted dose curve at least 0.9, where 1 is the maximum; inactive = score below 0.9); conditions: actives raise or lower the signal
# Procedure, shortened: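 H295R human adrenal cells (passages ≤10) were exposed to test chemicals for 48 h; androstenedione in medium was MTBE-extracted and quantified by HPLC-MS/MS against a 7-point standard curve. Bidirectional fitting used DMSO as baseline.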
# [9] = CEETOX_H295R_CORTIC: CeeTox H295R High-throughput Steroidogenesis Assay for Corticosterone (CORTIC) (AID 2283437; active = hit-call score of the fitted dose curve at least 0.9, where 1 is the maximum; inactive = score below 0.9;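 also: corticosterone secreted into medium quantified by mass spectrometry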); conditions: actives raise or lower the signal
# Procedure, shortened: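 H295R cells were prestimulated 48 h with 10 uM forskolin, then exposed 48 h to test chemical in 0.1% DMSO. Medium corticosterone was MTBE-extracted and quantified by HPLC-MS/MS; bidirectional fit versus DMSO baseline.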
# [10] = CEETOX_H295R_CORTISOL: CeeTox H295R High-throughput Steroidogenesis Assay for Cortisol (AID 2283438; active = hit-call score of the fitted dose curve at least 0.9, where 1 is the maximum; inactive = score below 0.9;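 also: cortisol secreted into medium quantified by LC-MS/MS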); conditions: actives raise or lower the signal
# Procedure, shortened: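 Forskolin 10 uM 48 h prestim → test cmpd in DMSO (0.1% final) 48 h → medium MTBE-extracted → LC-MS/MS cortisol vs 7-pt std curve. Gain/loss of signal fitted vs DMSO. MTT viability in same wells.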
# [11] = CEETOX_H295R_DOC: CeeTox H295R High-throughput Steroidogenesis Assay for DOC (AID 2283439; active = hit-call score of the fitted dose curve at least 0.9, where 1 is the maximum; inactive = score below 0.9); conditions: actives raise or lower the signal
# Procedure, shortened: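 Readout: 11-deoxycorticosterone in culture medium by reverse-phase C18 HPLC with ESI+ tandem MS after MTBE extraction. Cells: H295R, forskolin-primed (10 uM, 48 h), chemical-treated 48 h; DMSO 0.1% final. Activity fitted bidirectionally versus DMSO.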
# [12] = CEETOX_H295R_PROG: CeeTox H295R High-throughput Steroidogenesis Assay for Progesterone (PROG) (AID 2283442; active = hit-call score of the fitted dose curve at least 0.9, where 1 is the maximum; inactive = score below 0.9); conditions: actives raise or lower the signal
# Procedure, shortened: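 Steps: seed H295R cells and let them adhere overnight; prime 48 h with 10 uM forskolin; dose with compound in DMSO at 0.1% final for 48 h; extract medium steroids with MTBE; measure progesterone by LC-MS/MS. MTT viability was run in the same wells.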
# [13] = biological target: Estrogen receptor beta (Homo sapiens) (UniProt Q92731); assay: OT_ER_ERbERb_1440: Odyssey Thera (OT) 24-hour HEK293T Protein-Complementation Assay for Estrogen Receptor-beta/-beta Homodimer (AID 2283380);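 also: fluorescence gain from ER beta LBD homodimer complementation read by laser scanning cytometry; scored as signal increase over DMSO baseline for both agonists and antagonists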
# Sequence of Estrogen receptor beta (Homo sapiens) (Q92731 whole entry, looked up, the tested form may be a part): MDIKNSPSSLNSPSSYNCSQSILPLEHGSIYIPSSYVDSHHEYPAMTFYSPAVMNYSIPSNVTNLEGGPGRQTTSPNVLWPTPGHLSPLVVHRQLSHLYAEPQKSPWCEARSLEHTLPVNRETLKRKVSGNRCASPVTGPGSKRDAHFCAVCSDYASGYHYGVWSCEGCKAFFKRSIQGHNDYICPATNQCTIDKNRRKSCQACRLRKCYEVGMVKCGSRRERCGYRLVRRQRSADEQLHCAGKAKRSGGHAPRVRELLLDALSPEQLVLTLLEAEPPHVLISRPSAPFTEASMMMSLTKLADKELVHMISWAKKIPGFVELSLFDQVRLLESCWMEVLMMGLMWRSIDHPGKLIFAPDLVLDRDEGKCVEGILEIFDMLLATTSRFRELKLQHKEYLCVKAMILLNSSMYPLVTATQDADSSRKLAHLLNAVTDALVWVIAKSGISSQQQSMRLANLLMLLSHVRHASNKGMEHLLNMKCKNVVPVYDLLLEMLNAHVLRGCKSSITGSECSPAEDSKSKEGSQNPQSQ
# Procedure, shortened: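 HEK293T cells stably expressing human ER-beta LBD (aa 310-547) PCA homodimer pair, dosed 24 h; formaldehyde-fixed, Draq5-stained. Readout: increase in nuclear (agonist) or nuclear plus cytoplasmic (antagonist) fluorescence intensity versus DMSO, gain-of-signal fitting.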
# [14] = biological target: Estrogen receptor (Homo sapiens) (UniProt P03372); assay: OT_ERa_GFPERaERE_0480: Odyssey Thera (OT) 8-hour HeLa Transcription Induction Assay for Estrogen Receptor (AID 2283381; active = hit-call score of the fitted dose curve at least 0.9, where 1 is the maximum; inactive = score below 0.9)
# Procedure, shortened: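 Fluorescent reporter signal, imaged by microscopy and scored with image-analysis algorithms, was taken 8 h after chemical dosing of HeLa cells; activity was fitted upward relative to DMSO.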
# [15] = biological target: Bile acid receptor (Homo sapiens) (UniProt Q96RI1); assay: OT_FXR_FXRSRC1_0480: Odyssey Thera (OT) 8-hour HEK293T Protein-Complementation Assay for Farnesoid X receptor/SRC-1 Co-activator (AID 2283383)
# Sequence of Bile acid receptor (Homo sapiens) (Q96RI1 whole entry, looked up, the tested form may be a part): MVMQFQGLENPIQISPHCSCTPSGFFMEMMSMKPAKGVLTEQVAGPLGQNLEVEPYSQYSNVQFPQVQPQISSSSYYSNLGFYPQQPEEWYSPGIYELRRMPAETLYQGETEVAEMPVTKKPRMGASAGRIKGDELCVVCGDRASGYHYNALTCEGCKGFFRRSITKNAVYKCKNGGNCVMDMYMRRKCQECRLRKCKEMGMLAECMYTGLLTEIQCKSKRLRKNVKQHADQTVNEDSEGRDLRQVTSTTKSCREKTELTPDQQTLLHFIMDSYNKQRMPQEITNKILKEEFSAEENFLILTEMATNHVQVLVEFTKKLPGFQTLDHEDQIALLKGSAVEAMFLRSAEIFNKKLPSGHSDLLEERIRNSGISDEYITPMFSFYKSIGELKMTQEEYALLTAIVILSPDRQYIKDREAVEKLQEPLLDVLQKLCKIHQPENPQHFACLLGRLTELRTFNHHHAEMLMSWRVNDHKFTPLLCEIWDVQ
# Procedure, shortened: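 Human kidney HEK293T cells carried FXR/SRC-1 fragment-complementation constructs. Compounds were added and incubated 8 h. Reporter reassembly upon receptor–co-activator interaction was then quantified by fluorescence, with curves fitted in the positive direction relative to DMSO.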
# [16] = biological target: Bile acid receptor (Homo sapiens) (UniProt Q96RI1); assay: OT_FXR_FXRSRC1_1440: Odyssey Thera (OT) 24-hour HEK293T Protein-Complementation Assay for Farnesoid X receptor/SRC-1 Co-activator (AID 2283384)
# Procedure, shortened: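 Compounds are applied to human kidney HEK293T cells expressing bait and prey fused to reporter protein fragments; after 24 h, reconstituted reporter fluorescence is measured. Activity is fitted as signal gain over DMSO.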
# [17] = biological target: Retinoic acid receptor RXR-alpha (Homo sapiens) (UniProt P19793); assay: OT_NURR1_NURR1RXRa_1440: Odyssey Thera (OT) 24-hour HEK293T Protein Complementation Assay for Nurr1/retinoid X receptor (RXR) (AID 2283386)
# Procedure, shortened: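 Interaction of Nurr1 with RXRα brings fused reporter fragments together in human HEK293T cells, restoring a functional reporter. Fluorescence intensity is measured 24 h after chemical treatment, and values are analysed in the positive direction against DMSO.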
# [18] = CEETOX_H295R_ESTRONE: CeeTox H295R High-throughput Steroidogenesis Assay for Estrone (AID 2283441; active = hit-call score of the fitted dose curve at least 0.9, where 1 is the maximum; inactive = score below 0.9;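 also: estrone secreted into medium measured by LC-MS/MS after dansyl derivatization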); conditions: actives raise or lower the signal
# Procedure, shortened: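 H295R cells prestimulated 48 h with 10 uM forskolin, then exposed 48 h to chemicals in 0.1% DMSO final; estrone in medium extracted with MTBE, dansyl-derivatized, quantified by HPLC-MS/MS; bidirectional fitting versus DMSO, viability by MTT.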
smiles,measurement,setting,value
CC(C)(C)c1cccc(O)c1,outcome,[1],inactive
same,outcome,[2],inactive
same,outcome,[3],inactive
same,outcome,[4],inactive
same,outcome,[5],inactive
same,outcome,[6],inactive
same,outcome,[7],inactive
same,outcome,[8],inactive
same,outcome,[9],inactive
same,outcome,[10],inactive
same,outcome,[11],inactive
same,outcome,[12],inactive
CCCCCCCCOS(=O)(=O)O,outcome,[13],inactive
same,outcome,[14],inactive
same,outcome,[2],inactive
same,outcome,[15],inactive
same,outcome,[16],inactive
same,outcome,[4],inactive
same,outcome,[5],inactive
COc1ccccc1O,outcome,[13],inactive
same,outcome,[14],inactive
same,outcome,[2],inactive
same,outcome,[15],inactive
same,outcome,[3],inactive
same,outcome,[17],inactive
same,outcome,[4],inactive
same,outcome,[5],inactive
COc1cc(OC)c2ccc(=O)oc2c1,outcome,[1],inactive
same,outcome,[13],inactive
same,outcome,[14],inactive
same,outcome,[2],inactive
same,outcome,[3],inactive
same,outcome,[17],inactive
same,outcome,[4],inactive
same,outcome,[5],inactive
CC1=CCC(C(C)(C)O)CC1 (centres undefined),outcome,[1],inactive
same,outcome,[2],inactive
same,outcome,[15],inactive
same,outcome,[16],inactive
same,outcome,[3],inactive
same,outcome,[17],inactive
same,outcome,[4],inactive
same,outcome,[5],inactive
CC(C)(CO)CO,outcome,[1],inactive
same,outcome,[13],inactive
same,outcome,[14],inactive
same,outcome,[2],inactive
same,outcome,[3],inactive
O=C(O)CS,outcome,[13],inactive
same,outcome,[14],inactive
same,outcome,[2],inactive
same,outcome,[3],inactive
same,outcome,[17],inactive
same,outcome,[4],inactive
same,outcome,[5],inactive
CCCc1ccc(O)cc1,AC50,[13],46.5 µM (active)
same,outcome,[14],inactive
same,outcome,[2],inactive
same,outcome,[15],inactive
same,outcome,[16],inactive
same,outcome,[3],inactive
same,outcome,[17],inactive
same,outcome,[4],inactive
same,outcome,[5],inactive
same,outcome,[6],inactive
same,outcome,[7],inactive
same,AC50,[9],36.4 µM (active)
same,outcome,[10],inactive
same,outcome,[11],inactive
same,outcome,[18],inactive
same,outcome,[12],inactive
CCCCCCCCOC(=O)c1ccc(O)cc1,AC50,[13],5.35 µM (active)
same,AC50,[14],3.7 µM (active)
same,AC50,[2],3.43 µM (active)
same,AC50,[3],74.7 µM (active)
same,AC50,[17],92.8 µM (active)
OC[C@H]1O[C@@H](O[C@H]2[C@H](O)[C@@H](O)[C@H](O)O[C@@H]2CO)[C@H](O)[C@@H](O)[C@H]1O,outcome,[1],inactive
same,outcome,[13],inactive
same,outcome,[14],inactive
same,outcome,[2],inactive
same,outcome,[15],inactive
same,outcome,[16],inactive
same,outcome,[4],inactive
same,outcome,[5],inactive
FC(F)(F)c1ccc(Cl)c(Cl)c1,outcome,[1],inactive
same,outcome,[13],inactive
same,outcome,[2],inactive
same,outcome,[17],inactive
same,outcome,[4],inactive
same,outcome,[5],inactive
CCOCC(C)O (centres undefined),outcome,[13],inactive
same,outcome,[14],inactive
same,outcome,[2],inactive
same,outcome,[16],inactive
same,outcome,[3],inactive
same,outcome,[4],inactive
same,outcome,[5],inactive
O=C1OC2(c3ccc(O)cc3Oc3cc(O)ccc32)c2ccccc21,outcome,[13],inactive
same,outcome,[14],inactive
same,outcome,[2],inactive
same,AC50,[15],13.1 µM (active)
same,AC50,[16],11.4 µM (active)
same,outcome,[4],inactive
same,outcome,[5],inactive
